# Results taken from PubChem BioAssay (Tox21).
# Inconclusive results are not listed. Some structures have more than one record in an assay (separate samples or runs), and their calls can disagree. Active and inactive are the calls of the source. The call rests on the fitted dose curve.
# Assay: p53 small molecule agonists, cell-based qHTS assay with human liver microsomes: qHTS cell viability counter screen (AID 1963579); further: nearly all actives have a fitted effect of over 45% in size
# Conditions: p53RE-bla HCT-116 viability, ATP luminescence, 16 h, HLM; series mostly up to 66 µM; activity change, negative = cytotoxicity: at the top concentration
# Excerpt: National Center for Advancing Translational Sciences [NCATS]
# Division of Preclinical Innovation [DPI]
# U.S. Environmental Protection Agency [EPA]
# National Institutes of Environmental Health Sciences [NIEHS]
# National Toxicology Program [NTP]
# U.S. Food and Drug Administration [FDA]
# p53, a tumor suppressor protein, is activated following cellular insult, including DNA damage and other cellular stresses. The activation of p53 regulates cell fate by inducing DNA repair, cell cycle arrest, apoptosis, or cellular senescence. The activation of p53, therefore, is a good indicator of DNA damage and other cellular stresses. […] The activation of the reporter gene under culture conditions can be detected by fluorescence intensity. This cell line was used to screen the Tox21 10K compound library in the condition of presence of human liver microsomes and to identify agonists that activate the p53 signaling pathway after in vitro metabolic activation (Ooka et al., Archive of Toxicology 96:1975-1987, 2022).
# Tox21 Assay Protocol Summary:
# The p53RE-bla cells were dispensed at 4,000cells/3ul/well in 1536-well black-clear bottom plates. After the assay plates were incubated at 37 C, 5% CO2 incubator for 5 hours, 23 nL of compounds dissolved in DMSO, positive controls or DMSO only was transferred to the assay plate. Following compound addition, 3 uL of human liver microsomes (XenoTech, Kansas City, KS) at final concentration of 0.5 mg/mL and 1uL of B-Nicotinamide adenine dinucleotide 2'-phosphate (NADPH) at final concentration of 0.5 mg/mL were transferred to the assay plate. The plates were incubated at 37 C for 16 hours. 1 uL of LiveBLAzer detection mixture was added to each well and the plates were incubated at room temperature in the dark for 2 h. Fluorescence intensity at 460 and 530 nm emission and 405 nm excitation were measured by an Envision plate reader. For cell viability readout that measures cytotoxicity, 4 ul/well of CellTiter-Glo reagent was added into the assay plates using a Flying Reagent Dispenser. After 30 min incubation at room temperature, the luminescence intensity in the plates was measured using a ViewLux plate reader.
# On the % scale 0 is the no-effect control and ±100 the full control effect; potency means the concentration at half of the fitted maximal effect.
SMILES,"activity change, negative = cytotoxicity",Potency
O=[N+]([O-])/C=C/c1ccccc1,-6.31% (inactive),–
O=C(O)CC[N+](=O)[O-],–,inactive
CC[N+]1(CC)CCC(OC(=O)C(O)(c2ccccc2)c2ccccc2)C1 (stereo not given),-11% [at 30.3 µM] (inactive),–
O=C(NCNC(=O)NC1C(=O)NC(=O)N1CO)NC1C(=O)NC(=O)N1CO (stereo not given),0.393% (inactive),–
CCOP(=O)(OCC)OCC,–,inactive
Cl/C=C/Cl,–,inactive
C=CCSSCC=C,0.73% (inactive),–
NC(=S)Nc1ccccc1,-0.593% (inactive),–
C=C1CC[C@@]2(O)[C@H]3Cc4ccc(O)c5c4[C@@]2(CCN3CC2CC2)[C@H]1O5,14.9% [at 30.3 µM] (inactive),–
O=P(OCCCl)(OCCCl)OCCCl,–,inactive
CC(C)(c1ccccc1)c1ccc(O)c(C(C)(C)c2ccccc2)c1,–,40.4 µM (active) and inactive
[Cl-].[Cl-].[Cl-].[Fe+3],–,inactive
Brc1c(Br)c(Br)c(Br)c(Br)c1Br,-1.65% [at 5.99 µM] (inactive),–
CCOP(=S)(OCC)SCSc1cc(Cl)ccc1Cl,-1.39% (inactive),–
O=C(O)c1nc(Cl)ccc1Cl,–,inactive
CC(C)c1ccc(CO)cc1,–,inactive
CCC/C=N/O,–,inactive
C=C(C)C#N,–,inactive
CCC(C)n1c(=O)[nH]c(C)c(Br)c1=O (stereo not given),2.2% (inactive),–
N#CCCCl,–,inactive

SMILES,"activity change, negative = cytotoxicity",Potency
O=C(CBr)c1ccc(O)cc1,-22% (inactive),–
N#Cc1ccncc1,18.5% (inactive),–
CN(C)C(=O)Cl,2.5% (inactive),–
O=c1nc(O)n(Cl)c(=O)n1Cl,–,inactive
C=CC#N,–,inactive
O=C(O)C(Cl)Cl,–,inactive
CCCCC(CC)C(=O)Cl (stereo not given),–,inactive
CCCCOC(=O)c1ccccc1C(=O)O,-2.61% (inactive),–
CCNc1nc(Cl)nc(NC(C)C)n1,–,inactive
COc1ccc2c3c1O[C@H]1[C@@H](O)C=C[C@H]4[C@@H](C2)N(C)CC[C@@]341,3.92% (inactive),–
Nc1ccc(Cl)cc1,–,inactive
ClC1=C(Cl)[C@]2(Cl)[C@@H]3[C@@H](Cl)[C@H](Cl)C[C@@H]3[C@@]1(Cl)C2(Cl)Cl,2.42% (inactive),–
CCCCOC(=O)CCC(=O)OCCCC,0.226% (inactive),–
CCc1cc(C)cc(CC)c1-c1c(OC(=O)C(C)(C)C)n2n(c1=O)CCOCC2,0.086% (inactive),–
CN(C)P(=O)(N(C)C)N(C)C,–,inactive
C=COCCCl,4.6% (inactive),–
CN(CCCC(=O)c1cccnc1)N=O,1.11% (inactive),–
Nc1ccc(-c2ccc(N)c(N)c2)cc1N,–,inactive
O=[N+]([O-])c1c(Cl)c(Cl)c(Cl)c(Cl)c1Cl,–,inactive
CC1=C2[C@H]3OC(=O)[C@@H](C)[C@@H]3CC[C@@]2(C)C=CC1=O,26.1% [at 30.3 µM] (inactive),–
